Source: PubChem (National Center for Advancing Translational Sciences (NCATS))
DT40 TDP1 CPT – qHTS for Inhibitors of human tyrosyl-DNA phosphodiesterase 1 (TDP1): qHTS in cells in presence of CPT. chicken DT40 Tdp1-/-;hTDP1 cells + 20 nM CPT, ATP luminescence, 48 h. Potency, µM (doses to about 46.2 µM), for inactives: top-dose activity change, negative = growth inhibition, actives largely listed as inhibitors. 420,000 compounds, 12% hits; note: potency is the fitted concentration of half-maximal effect; nearly all actives have a fitted effect of over 55% in size
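Chicken DT40 Tdp1-/- cells stably complemented with human TDP1 were seeded at 400 cells/well in medium containing 20 nM camptothecin, exposed to pin-transferred compounds, and grown at 37 °C for at least 48 hr. Viability was read as ATP luminescence.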
uPA surface inh – qHTS for Inhibitors of Cell Surface uPA Generation; cell surface uPA generation assay, qHTS; Potency, µM (top dose mostly 38.3 µM), for inactives: at the highest dose activity change, negative = inhibition, actives largely listed as inhibitors; 330,000 compounds, 0.31% hits; active = well fitted inhibition curve with a large enough effect; inconclusive = small, poorly fitted or top-dose-only effect; inactive = no such curve, though single readings can be large or run the other way; tested in mouse RAW 264.7 cells; note: potency is the fitted concentration of half-maximal effect; nearly all actives have a fitted effect of over 55% in size
HT1080 IDH1KD tx – qHTS for induction of synthetic lethality in tumor cells producing 2HG: qHTS for the HT-1080-IDH1KD cell line; HT-1080 IDH1 knockdown viability, ATP luminescence, 48 h; Potency, µM (highest dose often 46.1 µM), for inactives: at the top dose activity, negative = toxicity, actives largely listed as cytotoxic; 360,000 compounds, 2% hits;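 note: potency is the fitted concentration of half-maximal effect; 0% = DMSO wells and -100% = cell-free medium wells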
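CellTiter-Glo luminescence after 48 h compound exposure at 37 degrees C of IDH1-knockdown HT-1080 cells in 5% FBS RPMI. %Activity scaled between DMSO wells and cell-free media wells, with curves fitted and assigned curve classes.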
HT1080NT lethal – qHTS for induction of synthetic lethality in tumor cells producing 2HG: qHTS for the HT-1080-NT fibrosarcoma cell line. HT-1080-NT fibrosarcoma viability, CellTiter-Glo ATP luminescence, 48 h. Potency, µM (doses to about 46.1 µM), for the others: top-dose activity, negative = less viability, actives largely listed as cytotoxic. 360,000 compounds, 1.6% hits. AID 686970, 2013;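 note: NT is the 2HG producing partner of a matched IDH1 knockdown line; potency is the fitted concentration of half-maximal effect; 0% = DMSO-treated cells and -100% = media-only wells without cells; nearly all actives have a fitted effect of over 55% in size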
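Viability of the 2HG-overproducing fibrosarcoma line after 48 hours of compound exposure at 37 degrees C was determined by luminescence with CellTiter-Glo, and concentration-effect curves were then fitted and categorized.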
IL1B secr inh – qHTS for Inhibitors of Inflammasome Signaling: IL-1-beta AlphaLISA Primary Screen; activity change, % at 57.5 µM; AID 743279, 2014; 360,000 compounds, 4.7% hits; THP-1 LPS/ATP IL-1B secretion, AlphaLISA, 16 h; hits give low values; in the data active = activity change below about -50%; inconclusive = mostly about -30% to -49%
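Secreted IL-1B measured by AlphaLISA bead assay after 16 h compound exposure of THP-1 cells; compounds (final up to 57.5 uM) added 1 h before LPS (250 ng/mL) and ATP (1.25 mM) stimulation; lower signal means less secretion.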
TDP1 cell noCPT – qHTS for Inhibitors of human tyrosyl-DNA phosphodiesterase 1 (TDP1): qHTS in cells in absence of CPT | 420,000 compounds, 15% hits | DT40 Tdp1-/- hTDP1 cells, no CPT, ATP luminescence, 48 h | Potency, µM (highest dose often 46.2 µM), inactives show top-dose activity change, negative = growth inhibition, usual class: inhibitors; note: potency is the fitted concentration of half-maximal effect; nearly all actives have a fitted effect of over 55% in size
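A cellular qHTS used chicken DT40 cells lacking endogenous Tdp1 but carrying stably transfected human TDP1. Compounds were applied without camptothecin, and cell growth kinetics were judged by ATP-dependent luminescence after ≥48 hr.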
Starred values were filed as active, the others as inactive; ? = inconclusive; / = not tested or not shown; [ ] = remark or other dose. A selection: hits, their analogues and other compounds. The true share with any hit is near 19%. Unless noted, calls come from the whole dose curve; as a rule, active = well fitted curve in the direction sought with a large enough effect; inconclusive = small, poorly fitted or top-dose-only effect, or another doubt; inactive = no such curve, though single readings can be large; an effect the other way counts as inactive or inconclusive. Unless noted, % is set by controls: 0 for no effect and ±100 for the full control effect.

SMILES | DT40 TDP1 CPT | uPA surface inh | HT1080 IDH1KD tx | HT1080NT lethal | IL1B secr inh | TDP1 cell noCPT
O=C(N/N=C/c1ccc(N2CCOCC2)cc1)c1ccccc1OCCOc1ccccc1 | 16µM* | -4% | ? | -20% | -65* | ?
CC(C)Cc1ccc(CN2CCCC(NC(=O)CCN3CCOCC3)C2)cc1 (stereo not drawn) | ? | -17% | -1% | -7% | -9 | ?
COc1cc(C(=O)Nc2ccc3nc(N4CCN(C)CC4)cc(C)c3c2)cc(OC)c1OC | ? | ? | ? | ? | -5 | ?
COc1cc(CNc2ccc(N3CCCC3)cc2)ccc1OCc1ccccc1 | 1.6µM* | -3% | -24% | ? | -20 | 2.1µM*
O=C(NC1CC(=O)N(c2ccccc2)C1)C1CC1 (stereo not drawn) | -9% | 6% | 19% | 15% | 6 | -3%
COc1ccc(/C(C)=N/NC(=S)NCCc2ccccc2)c(O)c1 | 0.65µM* | 0% | ? | ? | 51 | 0.58µM*
COc1ccc(-c2cn(Cc3ccc(C)cc3)nn2)cc1 | -30% | -5% | -4% | 2% | 10 | -13%
COc1cc(OC)c2c(-c3cccc(-c4ccc(C(C)=O)cc4)c3)cc(=O)oc2c1 | 1.2µM* | ? | 3.3µM* | 5.2µM* | 55 | 0.92µM*
O=C1c2ccccc2C2N1CCCN2C(=O)c1sc2ccccc2c1Cl (stereo not drawn) | 18µM* | / | -22% | -13% | 39 | 16µM*
CCOC(=O)C1=C(CN2CCN(c3ccccc3F)CC2)NC(=O)NC1c1ccc(Cl)cc1 (stereo not drawn) | 26µM* | / | / | / | / | 16µM*
COc1ccc(N2CCN(S(=O)(=O)CCNC(=O)Cc3ccc(OC)c(OC)c3)CC2)cc1 | -28% | / | / | / | / | -23%
Nc1nonc1-n1nnc(C(=O)N/N=C/c2cc(Br)cs2)c1-c1ccccc1 | ? | -19% | ? | -17% | -92* | ?
CC(C)OC(=O)CSc1nc(Cc2cccs2)nc2ccccc12 | -21% | 1% | -2% | -3% | 2 | ?
COc1ccc(Nc2nccc(-c3ccc(C#N)cc3)n2)cc1 | -7% | 2% | -15% | 4% | ? | ?
CN(C)c1nc(NC(C)(C)C)nc(NC(C)(C)C)n1 | ? | -8% | 0% | -3% | 24 | 21µM*
CCc1c(C)sc2c1CCN(Cc1cccc(OC)c1)C2c1ccccc1 (stereo not drawn) | 7.3µM* | / | / | / | / | 5.2µM*
CCOc1cc(C(=S)N2CCCC2)ccc1OCC(=O)Nc1c(C)cc(C)cc1C | 18µM* | 2% | -6% | -16% | -4 | 16µM*
Cc1cc2nc(-c3cccc(Br)c3)c(Cc3ccccc3)n2c(C)c1Br | 16µM* | / | ? | ? | 60 | ?
COc1ccc(C(=O)CN2CCN(c3cc(C)nc4ccccc34)CC2)cc1 | 26µM* | -9% | -1% | -3% | 0 | 29µM*
Nc1c(C(=O)NC2CCCC2)c2nc3ccccc3nc2n1N | ? | -6% | -29% | -22% | -4 | 23µM*
CCOC(=O)C1CCN(C(=O)C2CC(=O)N(c3ccc4c(c3)OCCO4)C2)CC1 (stereo not drawn) | -14% | -4% | 14% | 8% | 3 | 19%
COc1cccc(/C=C/C(=O)Nc2ccc3nc(N4CCN(C)CC4)cc(C)c3c2)c1OC | 6.5µM* | / | / | / | / | 5.2µM*
O=C(CSc1ncc2c(n1)-c1ccc(Cl)cc1N(Cc1ccccc1)S2(=O)=O)Nc1ccc(F)c(F)c1 | 23µM* | / | / | / | / | 18µM*
Cc1ccccc1Nc1c(-c2ccccn2)nc2ccccn12 | 9.2µM* | ? | ? | ? | -23 | 8.2µM*
Cc1c(Br)c([N+](=O)[O-])nn1CCCC(=O)N1CCN(c2ccccc2)CC1 | -7% | -2% | 0% | 3% | 0 | ?
SMILES | DT40 TDP1 CPT | uPA surface inh | HT1080 IDH1KD tx | HT1080NT lethal | IL1B secr inh | TDP1 cell noCPT
COc1cc(-c2nnc(SCC(=O)NC3CCCC3)n2C)cc(OC)c1O | 0% | 1% | 19% | 16% | 14 | 4%
CC(C)CC(CO)N1CCN(C(=O)c2cccc(Cl)c2)CCC1=O (stereo not drawn) | -16% | -5% | -5% | ? | -14 | -16%
CCc1ccc(NC(=O)COC(=O)/C(=C/c2ccccc2OC)c2ccccc2)cc1 | -2% | 11% | -3% | 1% | 3 | ?
Cc1cc(CNC(=O)COc2c(F)c(F)cc(F)c2F)c2ccccc2n1 | ? | -4% | ? | ? | 74 | -16%
C/C(=C/c1ccccc1)C(=O)N1CCN(c2ccc(F)cc2)CC1 | -6% | 2% | 0% | -4% | -11 | ?
O=C(Cn1cc(C(F)(F)F)ccc1=O)N/N=C/c1ccccc1O | 16µM* | -5% | 15µM* | ? | 116 | 7.3µM*
CC(C)C[C@@H](CN1CCC[C@H]1CN1C(=O)C(=O)NC[C@@H]1Cc1ccccc1)N1C[C@H](Cc2ccccc2)N(CC2CCCCC2)C(=O)C1=O | ? | / | ? | ? | 0 | ?
COC(=O)c1ccc(NC(c2ccc(Cl)cc2)P(=O)(OC)OC)cc1 (stereo not drawn) | -26% | 2% | 0% | -5% | -19 | ?
COc1ccc(C(CNC(=O)c2cc3ccccc3cc2OC)N2CCCC2)cc1 (stereo not drawn) | ? | 0% | 0% | -1% | 0 | ?
O=C(C1CCN(S(=O)(=O)c2cccnc2)CC1)N1CCN(c2ccccc2Cl)CC1 | ? | -5% | 2% | -1% | 7 | 21µM*
COC(=O)c1ccc(CSc2nc3ccccc3c(=O)n2-c2ccccc2)o1 | ? | 8% | 0% | -13% | 6 | ?
Cc1cccc(N2CCN(C(=O)Cn3c(=O)c4cccn4c4ccc(F)cc43)CC2C)c1 (stereo not drawn) | 18µM* | / | / | / | / | 18µM*
COc1ccc(NS(=O)(=O)c2cccc(C(=O)NCC(c3ccc(OC)cc3)N3CCCCC3)c2)cc1 (stereo not drawn) | ? | -9% | -23% | -25% | -4 | -29%
CC1(C)CC(=O)C(/C=N/n2cnc3ccccc3c2=O)=C(O)C1 | -11% | -2% | 16% | 19% | 0 | -12%
COCCNc1nc(-c2ccc(Cl)cc2C)c2sccc2n1 | ? | / | -4% | ? | -14 | ?
Cc1cccc(C(c2sc3nc(-c4ccco4)nn3c2O)N2CCN(Cc3ccccc3)CC2)c1 (stereo not drawn) | -23% | / | / | / | / | -29%
CC(=O)N1CCCC1c1nc2ccccc2n1Cc1cc(C)ccc1C (stereo not drawn) | 23µM* | / | / | / | / | 23µM*
